Results filed as inconclusive are left out. Some compounds were tested as several samples or in several runs, with calls that do not always agree. Activity calls are given as the source filed them. The calls were made as follows, unless noted: active = hit-call score of the fitted dose curve at least 0.9, where 1 is the maximum; inconclusive = response in the unintended direction; inactive = score below 0.9.
Tests used:
[1] = BSK_3C_uPAR: BioMAP Diversity Plus: 3C Assay for Urokinase-type plasminogen activator receptor (uPAR) Biomarker Activity (AID 2282998; active = hit-call score of the fitted dose curve at least 0.9, where 1 is the maximum; inactive = score below 0.9); conditions: BioMAP 3C HUVEC, uPAR biomarker ELISA; actives raise or lower the signal
Outline: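 Readout: ELISA for surface uPAR. System: human umbilical vein endothelial primary cells, 24 h after chemical exposure. Analysis: bidirectional fit, DMSO baseline.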

[2] = BSK_3C_VCAM1: BioMAP Diversity Plus: 3C Assay for Vascular cell adhesion molecule 1 (VCAM1) Biomarker Activity (AID 2282999; active = hit-call score of the fitted dose curve at least 0.9, where 1 is the maximum; inactive = score below 0.9); conditions: BioMAP 3C HUVEC, VCAM1 ELISA, cytokine-stimulated; actives raise or lower the signal
Outline: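 Human umbilical vein endothelial cells were dosed with compound for 24 h, after which cell-surface VCAM-1 was quantified by ELISA. Bidirectional curve fitting used DMSO as negative control and activity baseline.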

[3] = BSK_4H_Eotaxin3: BioMAP Diversity Plus: 4H Assay for Eotaxin 3 Biomarker Activity (AID 2283000; active = hit-call score of the fitted dose curve at least 0.9, where 1 is the maximum; inactive = score below 0.9;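 also: CCL26 protein level quantified by ELISA in parallel with SRB cytotoxicity check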); conditions: primary human endothelial cells (HUVEC); actives raise or lower the signal
Outline: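 Chemicals were added to human umbilical vein endothelium cultures, and Eotaxin-3 was quantified by ELISA at 24 h. Values were derived by bidirectional fitting with DMSO serving as negative control and activity baseline.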

[4] = target: human Peroxisome Proliferator-activated Receptor delta (PPARd), PPARD (gene 5467) (UniProt Q03181); test: ATG_PPARd_TRANS: Attagene TRANS-FACTORIAL HepG2 Assay for human Peroxisome Proliferator-activated Receptor delta (PPARd) (AID 2283002)
Outline: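 Measured quantity: GAL4-UAS reporter transcript induction in HepG2 after 24 h chemical dosing, with NR-Gal4 chimeras supplied by transient transfection. Detection by RT-PCR and capillary electrophoresis; upward fit against DMSO.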

[5] = read-out: Intercellular Adhesion Molecule 1 (ICAM1), ICAM1 (gene 3383); test: BSK_3C_ICAM1: BioMAP Diversity Plus: 3C Assay for Intercellular Adhesion Molecule 1 (ICAM1) Biomarker Activity (AID 2283003; active = hit-call score of the fitted dose curve at least 0.9, where 1 is the maximum; inactive = score below 0.9); conditions: primary human endothelial cells (HUVEC); actives raise or lower the signal
Outline: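 Human vascular endothelial primary cells, 3C conditions, 24 h treatment. ICAM-1 by ELISA.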

[6] = BSK_3C_Proliferation: Cell Proliferation Assessment in the BioMAP Diversity Plus: 3C Assay (AID 2283006; active = hit-call score of the fitted dose curve at least 0.9, where 1 is the maximum; inactive = score below 0.9); conditions: primary human endothelial cells (HUVEC)
Outline: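 Proliferation of human vascular endothelial primary cells after 48 h dosing, quantified as SRB-stained protein at 560 nm relative to DMSO.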

[7] = target: Peroxisome proliferator-activated receptor gamma (Homo sapiens) (UniProt P37231); test: ATG_PPARg_TRANS: Attagene TRANS-FACTORIAL HepG2 Assay for human Peroxisome Proliferator-activated Receptor-gamma (PPARg) (AID 2283007)
Outline: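 Transient transfection of HepG2 with GAL4-UAS-driven reporter units; chemical dosing 24 h; total RNA → oligo(dT) RT → PCR with reporter primers → 6-FAM primer extension → HpaI digest 2 h 37 C → capillary electrophoresis. Positive direction vs DMSO.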

[8] = target: Retinoic acid receptor RXR-alpha (Homo sapiens) (UniProt P19793); test: ATG_RXRa_TRANS: Attagene TRANS-FACTORIAL HepG2 Assay for human Retinoid X Receptor alpha (RXRa) (AID 2283012)
Outline: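 Cells (HepG2) carried transiently transfected GAL4-responsive reporter units. Following a 24 h chemical incubation, reporter mRNA induction was read via RT-PCR fragment analysis; DMSO served as negative control and baseline.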

[9] = target: human Retinoid X Receptor beta (RXRb), RXRB (gene 6257) (UniProt P28702); test: ATG_RXRb_TRANS: Attagene TRANS-FACTORIAL HepG2 Assay for human Retinoid X Receptor beta (RXRb) (AID 2283013)
Outline: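 Multiplexed TRANS reporter assay in HepG2; 24 h dosing; reporter mRNA by RT-PCR/CE fluorescence; gain-of-signal relative to DMSO.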

[10] = read-out: E-selectin (Homo sapiens) (UniProt P16581); test: BSK_3C_Eselectin: BioMAP Diversity Plus: 3C Assay for Eselectin Biomarker Activity (AID 2283015; active = hit-call score of the fitted dose curve at least 0.9, where 1 is the maximum; inactive = score below 0.9); conditions: primary human endothelial cells (HUVEC); actives raise or lower the signal
Outline: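 ELISA read-out of E-selectin on endothelial monolayers after 24 h chemical treatment. Human umbilical vein primary cells served as the system, with DMSO defining baseline activity for bidirectional fitting.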

[11] = read-out: Interleukin-1 alpha (IL1a), IL1A (gene 3552); test: BSK_BE3C_IL1a: BioMAP Diversity Plus: BE3C Assay for Interleukin-1 alpha (IL1a) Biomarker Activity (AID 2283016; active = hit-call score of the fitted dose curve at least 0.9, where 1 is the maximum; inactive = score below 0.9); conditions: primary human bronchial epithelial cells; actives raise or lower the signal
Outline: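 Cultures of primary human bronchial epithelial cells receive test chemical. After 24 h, IL-1a is quantified by ELISA, while parallel wells are fixed in TCA and SRB-stained for total protein. Changes in either direction are fitted relative to DMSO.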

[12] = read-out: Human Leukocyte Antigen - DR isotype (HLADR), HLA-DRA (gene 3122); test: BSK_3C_HLADR: BioMAP Diversity Plus: 3C Assay for Human Leukocyte Antigen - DR isotype (HLADR) Biomarker Activity (AID 2283019; active = hit-call score of the fitted dose curve at least 0.9, where 1 is the maximum; inactive = score below 0.9); conditions: primary human endothelial cells (HUVEC); actives raise or lower the signal
Outline: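 ELISA readout of surface HLA-DR on human umbilical vein endothelium, taken 24 h after chemical treatment. Gain- and loss-of-signal were both fitted relative to DMSO.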

[13] = target: human Retinoic Acid Receptor beta (RARb), RARB (gene 5915) (UniProt P10826); test: ATG_RARb_TRANS: Attagene TRANS-FACTORIAL HepG2 Assay for human Retinoic Acid Receptor beta (AID 2283004)
Outline: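 Transient transfection of HepG2 with multiple reporter units → chemical dosing, 24 h → total RNA isolation → RT with oligo(dT) → reporter-specific PCR, 6-FAM primer extension, HpaI digest → capillary electrophoresis. Positive direction vs DMSO control.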

[14] = target: Retinoic acid receptor alpha (Homo sapiens) (UniProt P10276); test: ATG_RARa_TRANS: Attagene TRANS-FACTORIAL HepG2 Assay for human Retinoic Acid Receptor alpha (RARa) (AID 2283005)
Outline: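 HepG2 cells transiently transfected with multiple reporter units expressing chimeric RARα-GAL4 fusion, with GAL4-UAS-driven reporters. After 24 h compound exposure, reporter mRNA induction quantified by RT-PCR and capillary electrophoresis with fluorescent labeling; gain-of-signal fitted relative to DMSO control.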

[15] = target: Nuclear receptor subfamily 1 group I member 2 (Homo sapiens) (UniProt O75469); test: ATG_PXR_TRANS: Attagene TRANS-FACTORIAL HepG2 Assay for human Pregnane X Receptor (PXR) (AID 2283008)
Outline: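 Fluorescence intensity of FAM-labelled, HpaI-digested reporter amplicons, separated by capillary electrophoresis, quantifies induction. HepG2 cells with PXR-Gal4 trans-reporter system were exposed 24 h; DMSO defines baseline.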

[16] = target: human Thyroid Receptor alpha (THRa1), THRA (gene 7067) (UniProt P10827); test: ATG_THRa1_TRANS: Attagene TRANS-FACTORIAL HepG2 Assay for human Thyroid Receptor alpha (THRa1) (AID 2283014)
Outline: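 Reporter transcript induction, read by capillary electrophoresis of 6-FAM-labelled RT-PCR products, reflects activity of a transfected THRa1-Gal4 fusion in HepG2 liver cells. Cells were dosed for 24 h; activity was fitted in the positive direction against DMSO.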

[17] = target: human RAR-related Orphan Receptor beta (RORb), RORB (gene 6096) (UniProt Q92753); test: ATG_RORb_TRANS: Attagene TRANS-FACTORIAL HepG2 Assay for human RAR-related Orphan Receptor beta (RORb) (AID 2283010)
Outline: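 In this TRANS-format test, human HepG2 cells express chimeric NR-Gal4 fusion proteins driving GAL4-UAS reporters. After 24 h dosing, reporter transcripts are measured by fluorescent RT-PCR/capillary electrophoresis, with DMSO as negative control.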

[18] = target: human RAR-related Orphan Receptor gamma (RORg), RORC (gene 6097) (UniProt P51449); test: ATG_RORg_TRANS: Attagene TRANS-FACTORIAL HepG2 Assay for human RAR-related Orphan Receptor gamma (RORg) (AID 2283011)
Outline: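 First, HepG2 liver cells were transfected with GAL4-UAS-driven reporter constructs and the RORg-Gal4 fusion. Next, they were treated with chemical for 24 h. Finally, reporter mRNA was quantified by RT-PCR and capillary electrophoresis, with upward activity fitted against DMSO.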

Measured: AC50

human Retinoid X Receptor beta (RXRb), RXRB (gene 6257), sequence (P28702 whole entry, looked up): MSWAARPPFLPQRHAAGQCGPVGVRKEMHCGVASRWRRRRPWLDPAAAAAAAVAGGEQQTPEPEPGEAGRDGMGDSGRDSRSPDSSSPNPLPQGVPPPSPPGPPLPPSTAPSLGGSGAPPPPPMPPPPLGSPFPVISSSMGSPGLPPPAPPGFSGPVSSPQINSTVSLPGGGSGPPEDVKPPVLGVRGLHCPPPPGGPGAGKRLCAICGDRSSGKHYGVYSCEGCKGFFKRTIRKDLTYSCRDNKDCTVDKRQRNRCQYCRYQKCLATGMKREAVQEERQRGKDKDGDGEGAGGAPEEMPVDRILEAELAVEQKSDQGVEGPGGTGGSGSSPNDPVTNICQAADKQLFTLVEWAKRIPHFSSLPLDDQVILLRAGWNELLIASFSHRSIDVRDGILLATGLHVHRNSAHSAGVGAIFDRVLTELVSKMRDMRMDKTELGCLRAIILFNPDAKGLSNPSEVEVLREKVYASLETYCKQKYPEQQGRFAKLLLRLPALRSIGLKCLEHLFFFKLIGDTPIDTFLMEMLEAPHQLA
Retinoic acid receptor RXR-alpha (Homo sapiens), sequence (P19793 whole entry, looked up, the tested form may be a part): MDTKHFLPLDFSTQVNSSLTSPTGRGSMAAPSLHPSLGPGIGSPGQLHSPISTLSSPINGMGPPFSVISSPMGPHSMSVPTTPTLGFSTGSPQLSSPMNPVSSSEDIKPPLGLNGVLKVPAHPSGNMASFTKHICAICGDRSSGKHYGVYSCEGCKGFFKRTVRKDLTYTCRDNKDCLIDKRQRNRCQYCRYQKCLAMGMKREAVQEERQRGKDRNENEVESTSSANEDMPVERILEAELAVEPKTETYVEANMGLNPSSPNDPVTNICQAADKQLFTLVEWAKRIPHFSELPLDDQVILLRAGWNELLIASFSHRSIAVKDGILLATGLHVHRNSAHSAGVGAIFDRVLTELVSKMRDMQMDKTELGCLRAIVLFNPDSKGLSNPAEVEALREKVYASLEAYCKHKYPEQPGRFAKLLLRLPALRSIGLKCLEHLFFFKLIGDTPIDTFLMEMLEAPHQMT
Retinoic acid receptor alpha (Homo sapiens), sequence (P10276 whole entry, looked up, the tested form may be a part): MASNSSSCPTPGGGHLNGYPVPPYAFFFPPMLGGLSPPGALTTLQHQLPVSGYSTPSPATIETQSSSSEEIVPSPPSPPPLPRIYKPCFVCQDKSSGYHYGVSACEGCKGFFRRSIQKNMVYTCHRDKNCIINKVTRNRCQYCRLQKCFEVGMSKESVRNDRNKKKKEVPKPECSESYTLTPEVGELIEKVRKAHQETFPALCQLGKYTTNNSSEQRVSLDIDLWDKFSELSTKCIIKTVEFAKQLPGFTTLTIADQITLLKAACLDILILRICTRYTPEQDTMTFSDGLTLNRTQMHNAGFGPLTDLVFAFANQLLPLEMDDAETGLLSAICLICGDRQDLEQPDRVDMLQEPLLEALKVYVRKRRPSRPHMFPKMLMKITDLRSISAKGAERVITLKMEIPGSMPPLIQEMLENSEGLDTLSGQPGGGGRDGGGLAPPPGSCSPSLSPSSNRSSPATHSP
Nuclear receptor subfamily 1 group I member 2 (Homo sapiens), sequence (O75469 whole entry, looked up, the tested form may be a part): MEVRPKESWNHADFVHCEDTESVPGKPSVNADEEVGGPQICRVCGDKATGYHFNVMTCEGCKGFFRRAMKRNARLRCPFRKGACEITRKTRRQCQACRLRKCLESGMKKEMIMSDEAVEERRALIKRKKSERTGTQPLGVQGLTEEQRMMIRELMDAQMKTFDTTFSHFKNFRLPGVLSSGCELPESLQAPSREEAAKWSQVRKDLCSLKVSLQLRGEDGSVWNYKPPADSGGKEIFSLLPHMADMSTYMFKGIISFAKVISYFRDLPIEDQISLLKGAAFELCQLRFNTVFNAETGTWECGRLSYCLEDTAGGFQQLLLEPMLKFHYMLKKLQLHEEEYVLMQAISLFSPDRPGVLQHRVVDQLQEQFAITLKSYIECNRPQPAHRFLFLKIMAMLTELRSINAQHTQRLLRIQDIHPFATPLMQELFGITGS
Peroxisome proliferator-activated receptor gamma (Homo sapiens), sequence (P37231 whole entry, looked up, the tested form may be a part): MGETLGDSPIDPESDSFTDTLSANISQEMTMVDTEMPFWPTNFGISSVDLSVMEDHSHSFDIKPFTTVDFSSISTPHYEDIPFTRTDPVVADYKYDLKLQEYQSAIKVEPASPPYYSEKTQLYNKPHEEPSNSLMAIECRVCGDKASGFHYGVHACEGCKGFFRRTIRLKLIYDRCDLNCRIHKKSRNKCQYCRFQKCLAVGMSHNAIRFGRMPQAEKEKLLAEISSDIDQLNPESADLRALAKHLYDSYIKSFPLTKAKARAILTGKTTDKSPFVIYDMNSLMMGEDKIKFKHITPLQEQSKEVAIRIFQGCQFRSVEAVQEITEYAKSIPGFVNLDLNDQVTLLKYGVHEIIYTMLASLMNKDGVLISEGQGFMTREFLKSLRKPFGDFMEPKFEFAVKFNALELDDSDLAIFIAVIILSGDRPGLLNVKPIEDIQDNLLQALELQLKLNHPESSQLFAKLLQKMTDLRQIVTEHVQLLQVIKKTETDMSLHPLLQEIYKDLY
human RAR-related Orphan Receptor gamma (RORg), RORC (gene 6097), sequence (P51449 whole entry, looked up, the tested form may be a part): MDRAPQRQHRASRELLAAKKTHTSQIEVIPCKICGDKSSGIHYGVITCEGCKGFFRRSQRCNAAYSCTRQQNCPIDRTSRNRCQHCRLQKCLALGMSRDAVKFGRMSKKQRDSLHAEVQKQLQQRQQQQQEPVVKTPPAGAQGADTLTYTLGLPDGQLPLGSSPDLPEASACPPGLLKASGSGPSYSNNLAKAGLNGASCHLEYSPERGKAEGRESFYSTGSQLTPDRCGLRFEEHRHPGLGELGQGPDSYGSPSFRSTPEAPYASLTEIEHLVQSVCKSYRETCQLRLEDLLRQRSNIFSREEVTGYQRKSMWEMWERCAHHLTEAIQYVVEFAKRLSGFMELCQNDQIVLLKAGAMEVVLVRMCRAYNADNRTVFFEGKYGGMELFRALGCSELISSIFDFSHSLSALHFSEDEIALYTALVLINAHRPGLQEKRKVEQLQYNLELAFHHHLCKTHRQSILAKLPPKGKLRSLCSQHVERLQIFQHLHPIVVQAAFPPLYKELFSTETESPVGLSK
human Retinoic Acid Receptor beta (RARb), RARB (gene 5915), sequence (P10826 whole entry, looked up): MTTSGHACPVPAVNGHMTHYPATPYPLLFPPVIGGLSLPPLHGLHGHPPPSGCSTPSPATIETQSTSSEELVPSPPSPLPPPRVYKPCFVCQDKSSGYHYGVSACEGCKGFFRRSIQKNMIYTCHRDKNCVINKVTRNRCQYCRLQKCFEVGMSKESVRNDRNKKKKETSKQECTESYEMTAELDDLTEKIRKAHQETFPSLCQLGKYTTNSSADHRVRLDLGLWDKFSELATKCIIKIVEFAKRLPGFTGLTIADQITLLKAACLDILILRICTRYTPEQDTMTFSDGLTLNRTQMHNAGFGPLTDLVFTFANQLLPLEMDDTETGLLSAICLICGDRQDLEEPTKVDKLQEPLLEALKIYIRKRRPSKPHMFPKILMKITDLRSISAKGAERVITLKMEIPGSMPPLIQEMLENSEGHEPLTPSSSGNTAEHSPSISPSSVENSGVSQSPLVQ
human Thyroid Receptor alpha (THRa1), THRA (gene 7067), sequence (P10827 whole entry, looked up, the tested form may be a part): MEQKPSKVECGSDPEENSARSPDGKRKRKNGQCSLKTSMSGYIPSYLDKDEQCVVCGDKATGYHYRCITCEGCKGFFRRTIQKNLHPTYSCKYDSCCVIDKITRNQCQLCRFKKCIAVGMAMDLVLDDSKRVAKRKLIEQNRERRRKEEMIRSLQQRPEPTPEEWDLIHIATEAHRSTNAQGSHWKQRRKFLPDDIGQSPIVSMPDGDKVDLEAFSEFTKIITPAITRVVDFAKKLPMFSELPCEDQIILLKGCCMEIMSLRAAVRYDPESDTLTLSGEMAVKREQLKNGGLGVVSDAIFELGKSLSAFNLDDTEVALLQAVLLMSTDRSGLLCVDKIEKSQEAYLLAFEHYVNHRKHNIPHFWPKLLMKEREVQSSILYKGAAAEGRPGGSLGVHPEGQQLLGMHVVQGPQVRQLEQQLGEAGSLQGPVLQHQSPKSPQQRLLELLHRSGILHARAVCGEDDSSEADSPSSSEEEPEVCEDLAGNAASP
human RAR-related Orphan Receptor beta (RORb), RORB (gene 6096), sequence (Q92753 whole entry, looked up, the tested form may be a part): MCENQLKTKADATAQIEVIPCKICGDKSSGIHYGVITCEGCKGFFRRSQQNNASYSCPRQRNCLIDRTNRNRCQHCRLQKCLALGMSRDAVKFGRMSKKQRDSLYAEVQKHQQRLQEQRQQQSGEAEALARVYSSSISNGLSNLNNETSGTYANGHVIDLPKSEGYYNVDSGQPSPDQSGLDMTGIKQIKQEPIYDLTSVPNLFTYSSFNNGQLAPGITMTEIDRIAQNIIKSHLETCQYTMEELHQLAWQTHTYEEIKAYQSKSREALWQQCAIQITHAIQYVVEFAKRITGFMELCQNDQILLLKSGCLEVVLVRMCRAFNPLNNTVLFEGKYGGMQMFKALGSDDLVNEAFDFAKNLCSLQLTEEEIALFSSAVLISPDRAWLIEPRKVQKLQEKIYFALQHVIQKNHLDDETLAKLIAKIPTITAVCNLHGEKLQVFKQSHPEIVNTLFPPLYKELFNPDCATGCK
E-selectin (Homo sapiens), sequence (P16581 whole entry, looked up): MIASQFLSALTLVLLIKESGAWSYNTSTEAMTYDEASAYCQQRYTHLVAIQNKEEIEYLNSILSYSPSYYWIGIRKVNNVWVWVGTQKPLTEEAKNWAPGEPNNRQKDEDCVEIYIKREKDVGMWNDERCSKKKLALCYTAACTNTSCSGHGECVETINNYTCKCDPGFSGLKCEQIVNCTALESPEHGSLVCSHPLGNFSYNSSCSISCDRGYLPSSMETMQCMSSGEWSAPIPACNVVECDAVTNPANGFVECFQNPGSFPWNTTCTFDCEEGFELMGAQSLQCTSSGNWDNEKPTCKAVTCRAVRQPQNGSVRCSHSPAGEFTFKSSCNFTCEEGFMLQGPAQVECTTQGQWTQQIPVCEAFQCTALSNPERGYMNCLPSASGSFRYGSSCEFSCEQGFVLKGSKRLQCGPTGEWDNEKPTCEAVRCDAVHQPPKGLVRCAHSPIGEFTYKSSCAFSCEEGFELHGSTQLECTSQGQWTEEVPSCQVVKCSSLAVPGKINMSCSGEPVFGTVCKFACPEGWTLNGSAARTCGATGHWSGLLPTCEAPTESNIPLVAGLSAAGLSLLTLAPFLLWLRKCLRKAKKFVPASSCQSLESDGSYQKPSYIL

CCOc1nc(NC)nc(NC(=O)NS(=O)(=O)c2ccccc2C(=O)OC)n1
not listed: [13] | [14] | [15] | [16] | [17] | [18]
inactive: all other assays above

C#CCN1C(=O)COc2cc(F)c(N3C(=O)C4=C(CCCC4)C3=O)cc21
active: [7] 50 µM
not listed: [4] | [17] | [18]
inactive: all other assays above

CC(C)(C)C(O)C(Oc1ccc(Cl)cc1)n1cncn1 (configuration not stated)
inactive: [1] | [2] | [3] | [5] | [13] | [14] | [6] | [7] | [15] | [17] | [18] | [8] | [9] | [16] | [10] | [11] | [12]
active: [15] 434 nM [middle of 5 runs] | [10] 3.36 µM | [12] 5.49 µM
